In PubChem BioAssay (NCI):
Compounds without any hit were thinned out: in the full panel of roughly 83,000, 20% have a hit.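 Single-concentration screen, 48 h exposure, 96-well plates. Endpoint: percent growth. Below 10 = active.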

How the values were obtained:
Test in all cases: NCI-60 one-dose screen, 48 h (100 = growth as untreated, 0 = no growth, -100 = all killed)
Conditions in all cases: 10 µM
[1] = test system: NCI-H23 lung
[2] = test system: NCI-H226 lung
[3] = test system: NCI-H322M lung
[4] = test system: HOP-62 NSCLC
[5] = test system: NCI-H460 lung
[6] = test system: HOP-92 NSCLC
[7] = test system: A549/ATCC NSCLC
[8] = test system: 786-0 renal
[9] = test system: COLO 205 colon
[10] = test system: DU-145 prostate
[11] = test system: K-562 leukemia
[12] = test system: MALME-3M melanoma
[13] = test system: MDA-MB-231 breast
[14] = test system: SF-268 CNS
[15] = test system: SF-295 CNS
[16] = test system: SF-539 CNS
[17] = test system: UACC-257 melanoma
[18] = test system: M14 melanoma
[19] = test system: NCI-H522 lung
[20] = test system: RXF 393 renal

Measured: growth

CCS(=O)(=O)c1cc(=O)[nH]c(=O)[nH]1
inactive: [1] 99.9% | [2] 107% | [3] 87.4% | [4] 106% | [5] 106% | [6] 162% | [7] 102% | [8] 100% | [9] 113% | [10] 109% | [11] 128% | [12] 56.9% | [13] 101% | [14] 105% | [15] 122% | [16] 111% | [17] 44.4% | [18] 87.1%

CN(C)CCN(Cc1ccccc1)c1ccccc1
inactive: [1] 99.8% | [2] 109% | [3] 110% | [4] 107% | [5] 104% | [19] 104% | [7] 106% | [8] 105% | [9] 118% | [10] 120% | [11] 81.7% | [12] 123% | [13] 91.7% | [20] 103% | [14] 114% | [15] 110% | [16] 121% | [17] 126%

C=CCNc1ccccc1
inactive: [1] 102% | [2] 103% | [3] 106% | [4] 86.9% | [5] 108% | [6] 88.5% | [7] 101% | [9] 112% | [10] 122% | [11] 113% | [12] 124% | [13] 86.7% | [20] 113% | [14] 104% | [15] 138% | [16] 104% | [17] 102%

c1cc2cccc3c4cccc5cccc(c(c1)c23)c54
inactive: [1] 101% | [2] 98.8% | [3] 119% | [4] 97.7% | [5] 109% | [6] 89.6% | [7] 125% | [9] 104% | [10] 115% | [11] 110% | [12] 119% | [13] 94.4% | [20] 106% | [14] 101% | [15] 118% | [16] 99% | [17] 125% | [18] 106%

CCOC(=O)Nc1nn[nH]n1
inactive: [1] 102% | [2] 107% | [3] 129% | [4] 113% | [5] 99.9% | [6] 97.3% | [7] 103% | [8] 105% | [9] 107% | [10] 108% | [11] 110% | [13] 104% | [20] 105% | [14] 100% | [15] 106% | [16] 97.7% | [17] 116% | [18] 95.3%

CCOC(=O)/C(C#N)=C/c1cccc(C)c1
inactive: [1] 99.5% | [2] 109% | [3] 95% | [4] 101% | [5] 103% | [6] 83.8% | [7] 95.5% | [8] 98.3% | [9] 119% | [10] 107% | [12] 96% | [13] 110% | [14] 94.1% | [15] 97.9% | [16] 95.1% | [17] 104% | [18] 97.4%

CCCCCCCO
inactive: [1] 106% | [2] 94.7% | [3] 92.6% | [4] 98.8% | [5] 110% | [6] 88.7% | [7] 102% | [8] 110% | [9] 118% | [10] 114% | [11] 106% | [13] 104% | [20] 97.3% | [14] 125% | [16] 89.5% | [17] 93.5% | [18] 98.5%

CN(c1ccccc1)c1ncnc2c1ncn2C
inactive: [1] 101% | [2] 107% | [3] 115% | [4] 103% | [5] 101% | [6] 105% | [7] 87.3% | [8] 106% | [9] 105% | [10] 108% | [11] 103% | [13] 109% | [20] 122% | [14] 97.5% | [15] 109% | [16] 107% | [17] 87.9% | [18] 104%

C=CCNc1nnc(C)s1
inactive: [1] 98.1% | [2] 99.8% | [3] 96.7% | [4] 98.8% | [5] 115% | [6] 83% | [7] 116% | [8] 94.9% | [9] 122% | [10] 118% | [11] 106% | [12] 106% | [13] 102% | [14] 119% | [15] 115% | [16] 99.9% | [18] 103%
